# According to PubChem BioAssay (NCATS):
# Where “and” joins values, the source holds several entries; their conditions need not be identical. Equal values may be shown once. Inconclusive results are not listed. A number with no mark means an inactive call. Calls of active or inactive are those of the source. Calls come from the whole dose curve; as a rule, active = well fitted activation curve with a large enough effect; inconclusive = small, poorly fitted or top-dose-only effect; inactive = no such curve, though single readings can be large or run the other way.
# Target: Cellular tumor antigen p53 (Homo sapiens) (UniProt P04637)
# Assay: Primary qHTS for small molecule compounds that upregulate eGFP-tagged delta133p53alpha (in N-terminal) cells. (AID 2060322); note: nearly all actives have a fitted effect of over 75% in size;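 for activation: series mostly up to about 56 µM; 0% = DMSO vehicle and 100% = reference activator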
# Details: NCI-H358 eGFP-delta133p53alpha fluorescence, 24 h; activation: hits give high values
# Outline: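 NCI-H358 cells pre-induced 24 h with 10 ng/ml doxycycline to express N-terminal eGFP-delta133p53alpha, then dosed 24 h at 37C without doxycycline; fixed, Hoechst-stained, GFP intensity by laser scanning cytometry, normalized to DMSO (0%) and 57.5 uM 5-azacytidine (100%).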
# Potency is the fitted concentration of half-maximal effect.
# Cellular tumor antigen p53 (Homo sapiens), sequence (P04637 whole entry, looked up): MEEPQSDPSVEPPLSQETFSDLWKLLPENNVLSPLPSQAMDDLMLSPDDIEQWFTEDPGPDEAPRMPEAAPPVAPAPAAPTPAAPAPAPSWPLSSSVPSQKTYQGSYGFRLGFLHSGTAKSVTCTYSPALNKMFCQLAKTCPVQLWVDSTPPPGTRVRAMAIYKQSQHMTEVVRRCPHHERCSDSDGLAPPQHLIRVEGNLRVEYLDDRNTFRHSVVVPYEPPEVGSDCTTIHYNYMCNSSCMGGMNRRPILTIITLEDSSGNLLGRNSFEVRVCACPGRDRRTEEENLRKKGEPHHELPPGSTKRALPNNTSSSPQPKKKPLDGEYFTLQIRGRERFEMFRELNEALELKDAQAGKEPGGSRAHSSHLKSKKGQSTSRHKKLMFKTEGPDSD
SMILES,activation,Potency
Cc1nnc2n1-c1sc(CCC(=O)N3CCOCC3)cc1C(c1ccccc1Cl)=NC2,-12.6%,–
CCN(CC)CCN1C(=O)CN=C(c2ccccc2F)c2cc(Cl)ccc21,11.9%,–
CC(C)(O)C(Cl)(Cl)Cl,-9.6%,–
CCN(CC)CCOC(=O)C(O)(c1ccccc1)c1ccccc1,20.9%,–
CN1C(=O)NC(=O)C(C)(C2=CCCCC2)C1=O (stereo not given),3.35%,–
CNCC(=O)c1ccc(O)c(O)c1,8.47%,–
Nc1ccccc1C(=O)OCC(O)CO (stereo not given),-5.02%,–
CCOC(=O)CC(SP(=S)(OC)OC)C(=O)OCC (stereo not given),-9.21% and 9.21%,–
OCCOc1ccccc1,-20.9%,–
CC(=CCCC1=CCC(C2=CC(=O)OC2O)OC1O)CCC1=C(C)CCCC1(C)C (stereo not given),16.4%,–
C[C@H](N)[C@H](O)c1ccc(O)c(O)c1,-36.8%,–
CN1C(=O)CN=C(c2ccccc2)c2cc([N+](=O)[O-])ccc21,-19.8%,–
Nc1ccc(Cl)cc1,-6.21%,–
CCN1CCCC1CNC(=O)C(O)(c1ccccc1)c1ccccc1 (stereo not given),-15.1%,–
Cc1c(C(=O)c2cccc3ccccc23)c2cccc3c2n1[C@H](CN1CCOCC1)CO3,12.1%,–
O=[N+]([O-])O[C@H]1CO[C@H]2[C@@H]1OC[C@H]2O[N+](=O)[O-],34.5%,–
Clc1ccc(CO/N=C(\Cn2ccnc2)c2ccc(Cl)cc2Cl)c(Cl)c1,-8.37%,–
COC(=O)c1cncn1C(C)c1ccccc1 (stereo not given),-29.3%,–
O=C(CCCN1CCC(n2c(=O)[nH]c3ccccc32)CC1)c1ccc(F)cc1,-4.18%,–
C[C@@]12OC(=O)[C@]1([C@@H](O)[C@@H]1C=CCCC1)NC(=O)[C@H]2CCCl,–,2.73 µM (active)

SMILES,activation,Potency
OC(O)C(Cl)(Cl)Cl,-29.9%,–
Nc1ccc(Cl)cc1N,–,22.4 µM (active)
COc1cc(CC(C)N)cc(OC)c1OC (stereo not given),-10.7%,–
O=C1c2ccccc2C(=O)C1C(=O)C(c1ccccc1)c1ccccc1,24.3%,–
C=CCOC(Cn1ccnc1)c1ccc(Cl)cc1Cl (stereo not given),6.69%,–
CC1NCCOC1c1ccccc1 (stereo not given),9.6%,–
C[C@@H]1CC2=CC(=O)CC[C@@H]2[C@H]2CC[C@@]3(C)[C@@H](CC[C@]3(C)O)[C@@H]21,-3.35%,–
COc1ccc(CN2CCNCC2)c(OC)c1OC,-13%,–
CN1CCC(O)(c2ccc(F)cc2)C(C(=O)c2ccc(F)cc2)C1 (stereo not given),-14.1%,–
C[C@]12Cc3nonc3C[C@@H]1CC[C@@H]1[C@@H]2CC[C@@]2(C)[C@H]1CC[C@]2(C)O,7.34%,–
CC(=O)[O][Hg][c]1ccccc1,–,8.71 µM (active)
C=CCC1=C(C)C(OC(=O)C2C(C=C(C)C)C2(C)C)CC1=O (stereo not given),18.6%,–
CC(=O)C1CCOC1=O (stereo not given),-9.21%,–
C[C@]12COC(=O)C[C@@H]1CC[C@@H]1[C@H]2CC[C@@]2(C)[C@H]1CC[C@]2(C)O,-15.3%,–
C#CCOC(C(=O)OCCN(C)C)(c1ccccc1)c1ccccc1,-6.21%,–
C=CC[C@]1(O)CC[C@H]2[C@@H]3CCC4=CC(=O)CCC4=C3C=C[C@@]21C,-4.18%,–
COc1cc(C[C@@H](C)N)c(OC)cc1Br,-17.5%,–
CNC(C)Cc1ccc2c(c1)OCO2 (stereo not given),17.5%,–
COP(=S)(OC)SCN1C(=O)c2ccccc2C1=O,–,21.9 µM (active)
O=[N+]([O-])c1ccc([As](=O)(O)O)cc1,-14.2%,–
